Measurements published in PubChem BioAssay (NCI).
Several values for one entry are separate records, joined by “and”; a condition that tells them apart may be missing. Equal values may be shown once. This is part of a sample that, as a whole, favours compounds with a hit. Of some 79,000 tested, about 15% had one in any assay. Where a structure was tested more than once in an assay, its records may differ in their call. Activity calls are given as the source filed them. Cut-off read from the data, not from the text of the source: active = growth inhibition above about 70%; inactive = the rest.

What was measured:
[1] = NCI Yeast Anticancer Drug Screen. Data for the rad52 strain (AID 147);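 note: 0% = growth of vehicle-treated control cultures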; conditions: S. cerevisiae rad52 mutant growth inhibition, stronger effect = higher value
Procedure, shortened: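 Inhibition of yeast growth, referenced to vehicle controls, was the measured output for a strain with defective DNA damage repair.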

[2] = NCI Yeast Anticancer Drug Screen. Data for the wt1 strain (AID 149);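 note: 0% = growth of vehicle-treated wt1 cultures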; conditions: S. cerevisiae wt1 strain (SPY 50644) growth inhibition, stronger effect = higher value
Procedure, shortened: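 wt1 yeast, compound-treated; % growth inhibition vs vehicle control.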

[3] = NCI Yeast Anticancer Drug Screen. Data for the rad50EPP+ strain (AID 151);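 note: 0% = growth of vehicle-treated control cultures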; conditions: S. cerevisiae rad50 mutant strain, stronger effect = higher value
Procedure, shortened: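 Genetically defined yeast (rad50EPP+, DNA damage repair alteration) is grown with compound, and inhibition of growth is expressed relative to vehicle-treated controls.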

[4] = NCI Yeast Anticancer Drug Screen. Data for the mgt1 strain (AID 153); conditions: S. cerevisiae mgt1 mutant growth inhibition, stronger effect = higher value
Procedure, shortened: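 In the mgt1 strain, test compounds were added and growth inhibition was determined relative to vehicle-treated controls.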

[5] = NCI Yeast Anticancer Drug Screen. Data for the rad50 strain (AID 155);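 note: 0% = growth of vehicle-only cultures of the same strain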; conditions: S. cerevisiae rad50 strain growth inhibition, stronger effect = higher value
Procedure, shortened: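 Genetically altered yeast (DNA repair pathway); compound treatment; growth inhibition vs vehicle ctrl.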

[6] = NCI Yeast Anticancer Drug Screen. Data for the mec2-1 strain (AID 157); conditions: S. cerevisiae mec2-1 strain, stronger effect = higher value
Procedure, shortened: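 Each compound was tested on mec2-1 yeast, a strain altered in DNA damage repair or cell cycle control. Growth inhibition is reported relative to vehicle.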

[7] = NCI Yeast Anticancer Drug Screen. Data for the sgs1 mgt1 strain (AID 161);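 note: 0% = growth of cultures given vehicle only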; conditions: S. cerevisiae sgs1 mgt1 strain, stronger effect = higher value
Procedure, shortened: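 Inhibition of yeast growth, normalised to vehicle-treated controls, is reported for a strain bearing genetic alterations in DNA damage repair.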

[8] = NCI Yeast Anticancer Drug Screen. Data for the cln2 rad14 strain (AID 165);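 note: 0% = growth equal to vehicle treated cultures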; conditions: S. cerevisiae cln2 rad14 strain, stronger effect = higher value
Procedure, shortened: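 Test compounds were added to cln2 rad14 yeast cultures; inhibition of growth was then determined by comparison with vehicle treatment.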

[9] = NCI Yeast Anticancer Drug Screen. Data for the bub3 strain (AID 167); conditions: S. cerevisiae bub3 mutant strain, stronger effect = higher value
Procedure, shortened: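 Yeast carrying a defined mutation is treated with each compound, and growth is compared with that of vehicle-exposed cells to give inhibition.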

[10] = NCI Yeast Anticancer Drug Screen. Data for the wt2 strain (AID 169);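 note: 0% = growth of vehicle-treated yeast cultures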; conditions: S. cerevisiae wt2 strain growth inhibition, stronger effect = higher value
Procedure, shortened: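 The panel's yeast strains carry defined changes in DNA repair or cell cycle genes. Each strain is grown with compound, and growth loss is scored relative to vehicle.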

[11] = NCI Yeast Anticancer Drug Screen. Data for the mlh1 strain (AID 171);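 note: 0% = growth of vehicle-treated control cultures of the same strain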; conditions: S. cerevisiae mlh1 strain growth inhibition, stronger effect = higher value
Procedure, shortened: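 Inhibition values reflect reduced yeast growth in the presence of compound, referenced to vehicle controls, using a strain chosen for its alteration in DNA repair or cell cycle control.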

[12] = NCI Yeast Anticancer Drug Screen. Data for the sgs1 strain (AID 173);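 note: 0% = growth of vehicle-only control cultures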; conditions: S. cerevisiae sgs1 mutant, stronger effect = higher value
Procedure, shortened: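 Vehicle-treated cultures served as reference for growth inhibition of a yeast strain altered in DNA damage repair or cell cycle control after compound exposure.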

[13] = NCI Yeast Anticancer Drug Screen. Data for the mlh1 rad18 strain (AID 175); conditions: S. cerevisiae mlh1 rad18 strain growth inhibition, stronger effect = higher value
Procedure, shortened: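 Inhibition values reflect reduced growth of mutant yeast versus vehicle-treated controls following compound exposure; the mutations affect DNA damage repair.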

[14] = NCI Yeast Anticancer Drug Screen. Data for the rad18 strain (AID 177); conditions: S. cerevisiae rad18 mutant growth inhibition, stronger effect = higher value
Procedure, shortened: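 Steps: expose repair-mutant yeast to compound; measure growth; express as inhibition relative to vehicle control.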

[15] = NCI Yeast Anticancer Drug Screen. Data for the CLN2oe strain (AID 163);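 note: 0% = growth of vehicle-only control cultures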; conditions: S. cerevisiae CLN2oe strain, stronger effect = higher value
Procedure, shortened: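 First, the altered yeast strain was treated with each compound; second, its growth was measured; finally, inhibition was derived by comparison with vehicle controls.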

[16] = at 5.0 µM (retest, dose inferred, filed as 0.5)
[17] = at 50.0 µM (retest, dose inferred, filed as 5.0)

Measured: growth inhibition

Nc1ccc2c(c1)C(=O)c1ccc(F)cc1-2
inactive: [1]; at 1.2 µM 13% | [1]; at 3.7 µM 24% | [1]; at 11.0 µM 43% | [1]; at 33.0 µM 47% | [1]; at 100.0 µM 53% | [2]; at 1.2 µM 1% | [2]; at 3.7 µM 2% | [2]; at 11.0 µM 9% | [2]; at 33.0 µM 14% | [2]; at 100.0 µM 16% | [3]; at 1.2 µM 13% | [3]; at 3.7 µM 28% | [3]; at 11.0 µM 46% | [3]; at 33.0 µM 59% | [3]; at 100.0 µM 60% | [4]; at 1.2 µM 2% | [4]; at 3.7 µM 9% | [4]; at 11.0 µM 15% | [4]; at 33.0 µM 24% | [4]; at 100.0 µM 19% | [5]; at 1.2 µM 16% | [5]; at 3.7 µM 36% | [5]; [16] 5% | [5]; at 11.0 µM 55% | [5]; at 33.0 µM 61% | [5]; at 100.0 µM 51% | [6]; at 1.2 µM 4% | [6]; at 3.7 µM 10% | [6]; [16] -2% | [6]; at 11.0 µM 11% | [6]; at 33.0 µM 13% | [6]; [17] 30% | [6]; at 50.0 µM 19.6% | [6]; at 100.0 µM 22% | [7]; [16] -6% | [7]; [17] 32% | [7]; at 50.0 µM 9.55% | [8]; [16] 5% | [8]; [17] 8% | [8]; at 50.0 µM 5.25% | [9]; at 1.2 µM 2% | [9]; at 3.7 µM 6% | [9]; [16] -13% | [9]; at 11.0 µM 12% | [9]; at 33.0 µM 12% | [9]; [17] 35% | [9]; at 50.0 µM 20% | [9]; at 100.0 µM 20% | [10]; at 1.2 µM 1% | [10]; at 3.7 µM 3% | [10]; at 11.0 µM 7% | [10]; at 33.0 µM 11% | [10]; at 100.0 µM 12% | [11]; at 1.2 µM 3% | [11]; at 3.7 µM 13% | [11]; at 11.0 µM 14% | [11]; at 33.0 µM 13% | [11]; at 100.0 µM 22% | [12]; at 1.2 µM -4% | [12]; at 3.7 µM -4% | [12]; at 11.0 µM 0% | [12]; at 33.0 µM 2% | [12]; at 100.0 µM 4% | [13]; [16] 15% | [13]; at 50.0 µM 33.2% | [14]; at 1.2 µM 0% | [14]; at 3.7 µM 6% | [14]; at 11.0 µM 26% | [14]; at 33.0 µM 35% | [14]; at 100.0 µM 14%
active: [5]; [17] 71% | [5]; at 50.0 µM 81.4% | [13]; [17] 78%

Cc1sc2ccc3ccccc3c2[n+]1C
77% (active) and -4% (inactive): [5]; [17]
inactive: [1]; at 1.2 µM -3% | [1]; at 3.7 µM -14% | [1]; at 11.0 µM -17% | [1]; at 33.0 µM 3% | [2]; at 1.2 µM -21% | [2]; at 3.7 µM -19% | [2]; at 11.0 µM -24% | [2]; at 33.0 µM -8% | [3]; at 1.2 µM -23% | [3]; at 3.7 µM -10% | [3]; at 11.0 µM -40% | [3]; at 33.0 µM -25% | [3]; at 100.0 µM 10% | [4]; at 1.2 µM -9% | [4]; at 3.7 µM -12% | [4]; at 11.0 µM -17% | [4]; at 33.0 µM 13% | [5]; at 1.2 µM 7% | [5]; at 3.7 µM 27% | [5]; [16] 44% and -15% | [5]; at 11.0 µM 12% | [5]; at 33.0 µM 15% | [6]; at 1.2 µM -31% | [6]; at 3.7 µM -36% | [6]; [16] 49% and -26% | [6]; at 11.0 µM -17% | [6]; at 33.0 µM -11% | [6]; [17] 61% and -2% | [7]; [16] -14% and -11% | [7]; [17] 20% and 4% | [15]; at 1.2 µM -16% | [15]; at 3.7 µM -64% | [15]; at 11.0 µM -39% | [15]; at 33.0 µM -19% | [9]; at 1.2 µM -2% | [9]; at 3.7 µM -15% | [9]; [16] 23% and -18% | [9]; at 11.0 µM -28% | [9]; at 33.0 µM 14% | [9]; [17] 44% and 36% | [10]; at 1.2 µM -11% | [10]; at 3.7 µM 2% | [10]; at 11.0 µM -12% | [10]; at 33.0 µM 8% | [11]; at 1.2 µM -67% | [11]; at 3.7 µM -62% | [11]; at 11.0 µM -70% | [11]; at 33.0 µM -41% | [11]; at 100.0 µM 41% | [12]; at 1.2 µM 3% | [12]; at 3.7 µM 2% | [12]; at 11.0 µM 1% | [12]; at 33.0 µM 19% | [13]; [16] 32% and -17% | [13]; [17] 46% and 8%
active: [1]; at 100.0 µM 94% | [2]; at 100.0 µM 94% | [4]; at 100.0 µM 79% | [5]; at 50.0 µM 82.6% and 95.2% | [5]; at 100.0 µM 83% | [6]; at 50.0 µM 85.8% and 91.7% | [6]; at 100.0 µM 93% | [7]; at 50.0 µM 89.2% and 97.3% | [15]; at 100.0 µM 92% | [9]; at 50.0 µM 86.6% and 89.3% | [9]; at 100.0 µM 96% | [10]; at 100.0 µM 94% | [12]; at 100.0 µM 91% | [13]; at 50.0 µM 86.7% and 96.7%
